This passage reports cytotoxicity call results from the antibiotic and cytotoxicity screens of Wong et al. (2023).

The structures appear in SMILES notation. Out of some 39,000 compounds screened, about 3,300 (8.5%) were called active. The sample as a whole holds a higher share of actives than the screen did.

For the assay, the system named is HepG2. In words: cytotoxicity call (relative viability < 0.9). Particulars: 10 µM.
`C[C@@H]1CN([C@H](C)CO)S(=O)(=O)c2ccc(C#CCC3CCCC3)cc2O[C@@H]1CN(C)C(=O)c1cnccn1`: the cytotoxicity call is “inactive”.
For the compound `Cc1ccc(S(=O)(=O)N(C)C[C@H]2OCCCC[C@@H](C)Oc3ccc(NC(=O)Nc4ccc(F)cc4)cc3C(=O)N([C@@H](C)CO)C[C@@H]2C)cc1`, the cytotoxicity call was “inactive”.
`COc1nc(C#N)nc(N2CCCCC2)n1`: the cytotoxicity call was “inactive”.
For `C[C@@H]1CN([C@H](C)CO)S(=O)(=O)c2ccc(-c3ccc(C(=O)N(C)C)cc3)cc2O[C@H]1CN(C)C(=O)Cc1ccccn1`, the cytotoxicity call was “inactive”.
The entry for `O=C(NC1CCC1)[C@H]1[C@H](CO)[C@H]2Cn3c(cccc3=O)[C@H]2N1CC1CCOCC1` is “inactive”.
The entry for `COc1ccc(NC(=O)Nc2ccc3c(c2)C(=O)N([C@H](C)CO)C[C@@H](C)[C@@H](CN(C)C(=O)c2ccccc2)OCCCC[C@H](C)O3)cc1` is “inactive”; for `COc1ccc(S(=O)(=O)N[C@@H]2CC[C@@H](CC(=O)N3CCC(Cc4ccccc4)CC3)O[C@H]2CO)cc1` it is “inactive”.
The entry for `O=C(C[C@@H]1CC[C@H]2[C@@H](COC[C@@H](O)CN2C(=O)c2cccnc2)O1)NCC1CC1` is “inactive”; for `Cn1cc(CN2CCC(C(=O)N[C@@H](c3ccc(F)cc3)c3ccc4ccccc4n3)CC2)c2ccccc21` it is “active”; for `C[C@@H]1CN([C@@H](C)CO)C(=O)c2cc(NC(=O)Nc3ccc(C(F)(F)F)cc3)ccc2O[C@@H]1CN(C)C(=O)Nc1ccc2c(c1)OCO2` it is “active”.
Consider `COc1ccc(S(=O)(=O)Nc2ccc3c(c2)C(=O)N([C@@H](C)CO)C[C@@H](C)[C@@H](CN(C)C(=O)Nc2ccc(C(F)(F)F)cc2)OCCCC[C@H](C)O3)cc1`, for which the cytotoxicity call is “inactive”.
In the case of `O=c1[nH]snc1N1CCCCC1`, the cytotoxicity call was “inactive”.
Turning to `O=C(NCCN1CCOCC1)c1ccc(Cl)c(S(=O)(=O)N2CCOCC2)c1`, the cytotoxicity call is “inactive”.
For `CCc1nc2ccc(C(=O)N3CCN(S(=O)(=O)CC)CC3)cn2c1N(C=O)Cc1ccc(OC)cc1`, the cytotoxicity call is “inactive”.
The entry for `COc1ccc(CN(C)C[C@H]2Oc3c(NC(=O)CCCCCC(=O)Nc4ccccc4N)cccc3C(=O)N([C@@H](C)CO)C[C@@H]2C)cc1` is “active”; for `Cc1noc(C)c1NC(=O)Nc1ccc2c(c1)CC(=O)N([C@@H](C)CO)C[C@H](C)[C@H](CN(C)C(=O)Nc1cccc3ccccc13)O2` it is “inactive”.
As to `CC(C)(C)c1ccc(NC(=O)c2ccc(C(C)(C)C)s2)cc1`, the cytotoxicity call is “inactive”.
The value for `Cc1ccc(S(=O)(=O)Nc2ccc3c(c2)C(=O)N([C@@H](C)CO)C[C@@H](C)[C@@H](CN(C)C(=O)Nc2ccccc2)OCCCC[C@H](C)O3)cc1` was “inactive”.
In the case of `C[C@@H]1CN([C@H](C)CO)C(=O)c2cc(NS(=O)(=O)c3ccc(F)cc3)ccc2O[C@H]1CN(C)Cc1ccc(Oc2ccccc2)cc1`, the cytotoxicity call was “inactive”.
Consider `Nc1ccc(O)cc1`, for which the cytotoxicity call is “active”.
The entry for `COc1ccc(NC(=O)N(C)C[C@@H]2OCCCC[C@@H](C)Oc3ccc(NC(=O)Nc4ccc(F)cc4)cc3C(=O)N([C@H](C)CO)C[C@H]2C)cc1` is “inactive”.
For the compound `COc1ccc(S(=O)(=O)N(C)C[C@H]2Oc3ccc(NC(=O)C4CC4)cc3CC(=O)N([C@@H](C)CO)C[C@@H]2C)cc1`, the cytotoxicity call is “inactive”.
With `C[C@@H]1CCCCO[C@H](CN(C)S(=O)(=O)c2ccc(Cl)cc2)[C@H](C)CN([C@H](C)CO)C(=O)c2cc(NC(=O)CCC(F)(F)F)ccc2O1`, the cytotoxicity call is “active”.
As to `C[C@@H]1CN([C@@H](C)CO)S(=O)(=O)c2ccc(-c3cccnc3)cc2O[C@@H]1CN(C)CC1CCOCC1`, the cytotoxicity call is “inactive”.
Regarding `Cc1noc(C)c1S(=O)(=O)N(C)C[C@@H]1Oc2ccc(NS(=O)(=O)c3ccccc3)cc2C(=O)N([C@H](C)CO)C[C@@H]1C`, the cytotoxicity call is “inactive”.
For the compound `CC(C)NC(=O)N(C)C[C@H]1OCCCC[C@@H](C)Oc2ccc(NC(=O)Nc3ccc(C(F)(F)F)cc3)cc2C(=O)N([C@H](C)CO)C[C@@H]1C`, the cytotoxicity call was “inactive”.
As to `Cc1nc2ccccc2n1Cc1ccc(Cl)cc1`, the cytotoxicity call was “active”.
On to `CNS(=O)(=O)c1ccc(C)cc1`, for which the cytotoxicity call is “inactive”.
The entry for `COc1nn(C)cc1-c1n[nH]c(=S)n1C` is “inactive”.
For the compound `C[C@@H]1CN([C@H](C)CO)C(=O)c2cc(NS(=O)(=O)c3ccc(Cl)cc3)ccc2O[C@@H](C)CCCCO[C@H]1CN(C)S(=O)(=O)c1cccs1`, the cytotoxicity call was “inactive”.
Turning to `NC(=O)CSc1nc(N)cc(N)n1`, the cytotoxicity call was “inactive”.
Consider `C[C@@H]1CCCCO[C@H](CN(C)C(=O)Nc2ccc(F)cc2)[C@H](C)CN([C@H](C)CO)C(=O)c2cc(NS(=O)(=O)c3ccccc3)ccc2O1`, for which the cytotoxicity call is “inactive”.
Regarding `Cc1noc(C)c1NC(=O)Nc1ccc2c(c1)CC(=O)N([C@H](C)CO)C[C@@H](C)[C@H](CN(C)S(C)(=O)=O)O2`, the cytotoxicity call was “inactive”.
With `O=C(C[C@@H]1C=C[C@@H](NC(=O)Nc2ccc3c(c2)OCO3)[C@@H](CO)O1)NCCCN1CCOCC1`, the cytotoxicity call was “inactive”.
With `C[C@@H]1CC[C@]2(C(=O)O[C@@H]3O[C@H](CO)[C@@H](O)[C@H](O)[C@H]3O)CC[C@]3(C)C(=CC[C@H]4[C@@]5(C)C[C@@H](O)[C@H](O)[C@@](C)(CO)[C@@H]5CC[C@]43C)[C@@H]2[C@]1(C)O`, the cytotoxicity call was “inactive”.
With `COCC#Cc1ccc([C@H]2[C@@H](CO)N3C(=O)CN(C(=O)C4CCOCC4)C[C@H]23)cc1`, the cytotoxicity call was “inactive”.
Turning to `C[C@@H]1CCCCO[C@H](CN(C)S(=O)(=O)c2ccc(Cl)cc2)[C@H](C)CN([C@@H](C)CO)C(=O)c2cc(NC(=O)C3CCCCC3)ccc2O1`, the cytotoxicity call is “inactive”.
On to `C[C@@H]1CN([C@H](C)CO)C(=O)c2cc(NC(=O)Nc3ccc(C(F)(F)F)cc3)ccc2O[C@H]1CN(C)C(=O)Nc1ccc(F)cc1`, for which the cytotoxicity call was “inactive”.
The value for `CC1CN(c2c(F)c(N)c3c(=O)c(C(=O)O)cn(C4CC4)c3c2F)CC(C)N1` (stereo unspecified) was “inactive”; that for `COc1ccc(NC(=O)Nc2ccc3c(c2)C(=O)N([C@H](C)CO)C[C@H](C)[C@H](CN(C)S(=O)(=O)c2ccc(Cl)cc2)OCCCC[C@H](C)O3)cc1` was “inactive”.
With `C=CCC[C@H](Cc1ccc(F)cc1)C(=O)OC[C@@H]1CCCN1C(=O)[C@H](CC=C)CC(=O)N(CCO)Cc1ccccc1`, the cytotoxicity call is “inactive”.
With `COc1ccc2c3c(n(c2c1)C)[C@H](CO)N(C[C@]13CN(CC2CCOCC2)C1)C(=O)c1ccc(cc1)F`, the cytotoxicity call was “inactive”.
`C[C@@H]1CN([C@@H](C)CO)C(=O)Cc2cc(NC(=O)C3CCCCC3)ccc2O[C@@H]1CN(C)S(=O)(=O)c1cn(C)cn1`: the cytotoxicity call was “inactive”.
In the case of `C[C@@H]1CCCCO[C@H](CN(C)C(=O)Nc2ccc(F)cc2)[C@@H](C)CN([C@H](C)CO)C(=O)c2cc(NS(=O)(=O)c3ccc(F)cc3)ccc2O1`, the cytotoxicity call is “inactive”.
With `C[C@@H]1CN([C@@H](C)CO)S(=O)(=O)c2ccc(C#CC(C)(C)O)cc2O[C@H]1CN(C)C(=O)CN(C)C`, the cytotoxicity call is “inactive”.
Take `CNCc1ccncc1`: the cytotoxicity call was “inactive”.
In the case of `COc1ccc(-c2cnc3c(c2)C(=O)N([C@@H](C)CO)C[C@@H](C)[C@H](CN(C)S(=O)(=O)c2ccc(OC)cc2)O3)cc1`, the cytotoxicity call was “inactive”.
In the case of `Cc1ccc(S[C@]2(C(=O)NCCCN(C)C)CC(=O)N(Cc3ccccc3Cl)[C@@H]2c2ccc(CO)cc2I)cc1`, the cytotoxicity call was “inactive”.
The value for `Cc1cc(C)c2[nH]c3ccccc3c2n1` was “active”; that for `C[C@H](CO)N1C[C@H](C)[C@H](CN(C)Cc2ccc(-c3ccccc3)cc2)Oc2c(NC(=O)c3ccncc3)cccc2C1=O` was “inactive”; that for `CCc1oc2ccccc2c1C(=O)c1cc(Br)c(O)c(Br)c1` was “active”.
On to `C[N+](C)(CCOc1ccccc1)Cc1ccccc1.O=C([O-])c1cc2ccccc2cc1O`, for which the cytotoxicity call is “inactive”.
For the compound `O=S(=O)(NCCCCN(C/C=C/c1ccc(F)cc1)C/C=C/c1ccc(F)cc1)c1cccc2cnccc12`, the cytotoxicity call was “active”.
The entry for `O=C(C[C@@H]1C[C@@H]2c3cc(NC(=O)Nc4ccc(C(F)(F)F)cc4)ccc3O[C@@H]2[C@H](CO)O1)NC1CCCCC1` is “active”; for `C[C@H]1CCCCO[C@H](CN(C)C(=O)Nc2ccc(C(F)(F)F)cc2)[C@@H](C)CN([C@@H](C)CO)C(=O)c2cc(NC(=O)Nc3ccccc3)ccc2O1` it is “inactive”.
For `CN1C(=O)/C(=C(/C#N)C(N)=O)c2ccccc21`, the cytotoxicity call is “inactive”.
